Among the data in PubChem BioAssay (Tox21) are Potency values, retold here.

Assay [1] can be described thus: Nuclear factor erythroid 2-related factor 2/antioxidant responsive element (Nrf2/ARE) small molecule agonists: qHTS cell viability counter screen in human keratinocytes (AID 1919968; active = well fitted curve in the direction sought with a large enough effect in the repeat runs; an effect the other way counts as inactive or inconclusive; note: nearly all actives have a fitted effect of over 55% in size; note: potency is the fitted concentration of half-maximal effect). In outline: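 CellTiter-Fluor fluorescence, read 1 h after reagent, gave viability in the same wells as the ARE-luciferase assay. KeratinoSens cells (1,500/well) had 23 h compound exposure at 37 C/5% CO2 following 5 h plating.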
(Quantitative high-throughput screening tests each substance at several concentrations.)

Assay [2] is described as follows: Nuclear factor erythroid 2-related factor 2/antioxidant responsive element (Nrf2/ARE) small molecule agonists: luciferase reporter gene qHTS assay in human keratinocytes (AID 1919969). Note: nearly all actives have a fitted effect of over 35% in size. Note: potency is the fitted concentration of half-maximal effect. On the technique in general: In a reporter assay the amount or activity of a reporter protein is the signal.
Assay [3] deals with Gonadotropin-releasing hormone receptor (Homo sapiens) (UniProt P30968). The experiment in a line: Human gonadotropin-releasing hormone receptor (GnRHR) small molecule agonists, calcium flux assay in GnRHR-HEK293 cells (AID 1920063). Note: nearly all actives have a fitted effect of over 35% in size. In outline: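 Agonist mode: compounds at 15 concentrations, in triplicate, went onto calcium dye-loaded GnRHR-HEK293 cells. Intracellular calcium was then followed as 480/540 nm fluorescence at 1 s intervals over 3 min.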
Chain of Gonadotropin-releasing hormone receptor (Homo sapiens) (P30968 whole entry, looked up): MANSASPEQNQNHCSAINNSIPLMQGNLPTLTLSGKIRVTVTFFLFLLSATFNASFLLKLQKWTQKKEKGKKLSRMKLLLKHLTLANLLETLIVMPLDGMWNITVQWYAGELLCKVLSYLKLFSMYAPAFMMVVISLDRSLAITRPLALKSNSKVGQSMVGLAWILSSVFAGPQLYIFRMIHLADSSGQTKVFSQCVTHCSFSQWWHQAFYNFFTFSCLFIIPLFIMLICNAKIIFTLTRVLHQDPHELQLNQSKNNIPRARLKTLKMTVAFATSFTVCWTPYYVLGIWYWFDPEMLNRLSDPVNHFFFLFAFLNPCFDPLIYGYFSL

Assay [4] deals with KiSS-1 receptor (Homo sapiens) (UniProt Q969F8). In words: Human kisspeptin (KISS1R) small molecule agonists, calcium flux assay in KISS1R-HEK293 cells (AID 1920064; active = well fitted curve in the direction sought with a large enough effect in the repeat runs; an effect the other way counts as inactive or inconclusive). In outline: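 Agonist mode: intracellular calcium rise tracked at 1 s intervals over 3 min (480/540 nm) immediately after compound addition to dye-loaded KISS1R-HEK293 stable cells. Each compound tested at 15 concentrations in triplicate.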
Chain of KiSS-1 receptor (Homo sapiens) (Q969F8 whole entry, looked up): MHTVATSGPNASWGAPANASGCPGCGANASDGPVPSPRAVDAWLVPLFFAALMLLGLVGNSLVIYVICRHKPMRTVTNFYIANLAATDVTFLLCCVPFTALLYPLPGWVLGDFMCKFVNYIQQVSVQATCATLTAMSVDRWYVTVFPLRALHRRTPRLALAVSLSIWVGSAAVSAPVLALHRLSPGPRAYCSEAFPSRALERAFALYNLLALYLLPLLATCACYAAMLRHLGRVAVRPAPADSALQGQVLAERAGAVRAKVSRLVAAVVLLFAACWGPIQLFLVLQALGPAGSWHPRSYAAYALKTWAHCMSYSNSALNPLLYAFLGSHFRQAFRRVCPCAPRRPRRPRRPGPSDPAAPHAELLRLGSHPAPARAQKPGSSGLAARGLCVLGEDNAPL
In general terms: Calcium flux is commonly read through the fluorescence of an indicator in the cells.

Assay [5] in a line: G protein-coupled receptor (GPCR) small molecule agonists, calcium flux assay: HEK293 wild type cell line counter screen (AID 1920065). In outline:
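Calcium flux counter screen: compound added in agonist mode at 15 concentrations in triplicate to dye-loaded parental HEK293 cells. Fluorescence (480/540) read kinetically for 3 min; ATP served as positive control.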

Assay [6] in a line: p53 small molecule agonists, cell-based qHTS assay with rat liver microsomes (AID 1963578). Note: potency is the fitted concentration of half-maximal effect. In outline: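 Quantitative HTS of the Tox21 10K library: p53RE-bla cells, rat liver microsomes plus NADPH at 0.5 mg/mL final each, 16 h at 37 C, beta-lactamase fluorescence detection.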
Assay [7] can be described thus: p53 small molecule agonists, cell-based qHTS assay with human liver microsomes: qHTS cell viability counter screen (AID 1963579). Note: nearly all actives have a fitted effect of over 45% in size. Note: potency is the fitted concentration of half-maximal effect. In outline: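 Viability of p53RE-bla cells is measured as CellTiter-Glo luminescence following a 16 h, 37 C incubation with compound, liver microsomes from human donors and NADPH.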
The target of assay [8] is 5-hydroxytryptamine receptor 2A (Homo sapiens) (UniProt P28223). The experiment in a line: 5-hydroxytryptamine receptor 2A (HTR2A) small molecule agonists, cell-based qHTS assay (AID 1963587). Note: nearly all actives have a fitted effect of over 30% in size. Note: potency is the fitted concentration of half-maximal effect. In outline: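 CHO cells stably expressing human HTR2A, plated 18 h, loaded with calcium dye 1 h at 37 C. Agonist mode: compounds added and intracellular calcium fluorescence recorded kinetically for 2 min at 1 sec intervals.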
Chain of 5-hydroxytryptamine receptor 2A (Homo sapiens) (P28223 whole entry, looked up): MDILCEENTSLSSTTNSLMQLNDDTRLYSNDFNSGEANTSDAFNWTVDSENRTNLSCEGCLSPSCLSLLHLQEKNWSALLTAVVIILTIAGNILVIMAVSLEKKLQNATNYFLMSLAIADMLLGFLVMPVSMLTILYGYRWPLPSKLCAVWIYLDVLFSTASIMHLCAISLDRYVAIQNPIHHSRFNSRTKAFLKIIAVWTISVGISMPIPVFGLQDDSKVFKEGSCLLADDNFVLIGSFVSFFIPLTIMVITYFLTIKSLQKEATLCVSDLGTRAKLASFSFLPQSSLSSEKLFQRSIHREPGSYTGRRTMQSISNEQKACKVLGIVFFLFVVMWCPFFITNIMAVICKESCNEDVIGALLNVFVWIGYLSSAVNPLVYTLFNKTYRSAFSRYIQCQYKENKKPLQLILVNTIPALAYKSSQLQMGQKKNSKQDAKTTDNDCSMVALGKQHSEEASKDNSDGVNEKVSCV

Assay [9] addresses Muscarinic acetylcholine receptor M1 (Homo sapiens) (UniProt P11229). In words: Cholinergic receptor muscarinic 1 (CHRM1) small molecule antagonists, cell-based qHTS assay (AID 1963588). Note: nearly all actives have a fitted effect of over 40% in size. Note: potency is the fitted concentration of half-maximal effect. In outline: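 Compounds were tested at 15 concentrations in three independent runs. Dye-loaded CHRM1-CHO cells were exposed 5 min at room temperature before stimulation by acetylcholine added at 50nM. Intracellular calcium was read kinetically on FDSS for 3 min.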

Assay [10] shares this target. The experiment in a line: Cholinergic receptor muscarinic 1 (CHRM1) small molecule agonists, cell-based qHTS assay (AID 1963589). Note: nearly all actives have a fitted effect of over 35% in size. In outline:
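Agonist-mode calcium-flux screen: compounds at 15 concentrations, three independent runs, were pin-transferred onto dye-loaded human CHRM1-CHO cells. Fluorescence was then recorded kinetically every second over minutes.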

The nature of assay [11]: cAMP Responsive Elements (CRE) small molecule antagonists, cell-based qHTS assay (AID 1963591; active = well fitted inhibition curve with a large enough effect in the signal ratio in the repeat runs, not every such curve was filed as active; the % refers to the signal ratio). In outline: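 Antagonist mode: compounds are added alongside the adenylyl cyclase activator NKH477 (0.25 uM final) to CRE-bla HEK293T cells for 3 h. LiveBLAzer FRET substrate, 2 h at room temperature, reports bla expression.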
The target of assay [12] is Beta-2 adrenergic receptor (Homo sapiens) (UniProt P07550). The experiment in a line: Adrenergic beta2 receptor (ADRB2) small molecule antagonists, cell-based qHTS assay (AID 1963592). Note: series mostly up to about 92 µM; nearly all actives have a fitted effect of over 50% in size. In outline:
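Assay format: CHO-ADRB2 cells, 18-20hr seeding at 37C/5% CO2, then compound plus 1nM isoproterenol agonist mix for 0.5hr RT. Homogeneous time-resolved fluorescence cAMP detection after 1hr, expressed as 665/615 nm ratio.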

For assay [13], the target named is D(2) dopamine receptor (Homo sapiens) (UniProt P14416). In words: Dopamine D2 receptor (DRD2) small molecule agonists, cell-based qHTS assay (AID 1963594). Note: nearly all actives have a fitted effect of over 35% in size. In outline: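 HEK293 cells stably expressing human DRD2, pre-treated with PDE inhibitor Ro20-1724 (0.1 mM final) and compound 10 min at room temperature, then stimulated with NKH477 (200nM […]) for 30 min. cAMP read by HTRF (665/620 nm).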
Chain of D(2) dopamine receptor (Homo sapiens) (P14416 whole entry, looked up): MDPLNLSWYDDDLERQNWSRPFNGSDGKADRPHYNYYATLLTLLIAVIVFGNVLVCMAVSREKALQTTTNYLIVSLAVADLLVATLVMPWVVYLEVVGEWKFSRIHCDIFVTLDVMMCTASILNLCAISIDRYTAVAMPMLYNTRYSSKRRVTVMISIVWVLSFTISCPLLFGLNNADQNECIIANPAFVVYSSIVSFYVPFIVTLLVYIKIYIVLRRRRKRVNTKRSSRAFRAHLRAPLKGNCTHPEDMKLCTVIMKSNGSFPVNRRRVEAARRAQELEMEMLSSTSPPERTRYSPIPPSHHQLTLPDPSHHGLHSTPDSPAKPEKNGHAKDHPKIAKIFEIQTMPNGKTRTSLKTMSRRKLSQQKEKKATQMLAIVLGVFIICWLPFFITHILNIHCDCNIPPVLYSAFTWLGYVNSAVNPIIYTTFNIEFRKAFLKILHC

Assay [14] is described as follows: p53 small molecule agonists, cell-based qHTS assay: qHTS cell viability counter screen (AID 1963581). Note: nearly all actives have a fitted effect of over 45% in size. In outline: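 Counter screen read by CellTiter-Glo luminescence (ATP content, 30 min at room temperature), run in the same wells as the beta-lactamase reporter read. HCT-116 p53RE-bla cells saw compounds for 16 h at 37 C.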
The target in assay [15] is 5-hydroxytryptamine receptor 2A (Homo sapiens) (UniProt P28223). In words: 5-hydroxytryptamine receptor 2A (HTR2A) small molecule antagonists, cell-based qHTS assay (AID 1963586). Note: nearly all actives have a fitted effect of over 45% in size. In outline:
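CHO cells stably expressing human HTR2A were plated for 18 h at 37 C, then loaded with calcium dye for 1 h. Compounds were preincubated 5 min at room temperature before DOI (4 nM solution) was added. Kinetic fluorescence was read for 3 min.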

In assay [16] the target is D(2) dopamine receptor (Homo sapiens) (UniProt P14416). In words: Dopamine D2 receptor (DRD2) small molecule antagonists, cell-based qHTS assay (AID 1963595; active = well fitted inhibition curve with a large enough effect in the signal ratio in the repeat runs, with a control signal flat; the % refers to the signal ratio). In outline: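 Stable D2 receptor HEK293 line, 24 h after seeding. Compound preincubated 10 min, then quinpirole (12 nM) with forskolin analogue NKH477 (200 nM), 30 min, room temperature. Detection by time-resolved FRET of cAMP.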

The nature of assay [17]: p53 small molecule agonists, cell-based qHTS assay with rat liver microsomes: qHTS cell viability counter screen (AID 1963580). Note: nearly all actives have a fitted effect of over 45% in size. In outline: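 After the beta-lactamase ratio was read, CellTiter-Glo was added to the same wells and luminescence measured at 30 min; cells had been treated 16 h at 37 C with compounds, rat liver microsomes and NADPH (0.5 mg/mL final each).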
Assay [18] in a line: p53 small molecule agonists, cell-based qHTS assay (AID 1963582; active = well fitted activation curve with a large enough effect in the signal ratio in the repeat runs, not every such curve was filed as active; the % refers to the signal ratio). In outline:
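Read-out is beta-lactamase FRET fluorescence after 2 h at room temperature with LiveBLAzer B/G substrate. p53 response element-bla cells were treated 16 h at 37 C with compounds in DMSO, added 5 h after seeding.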

The nature of assay [19]: cAMP Responsive Elements (CRE) small molecule agonists, cell-based qHTS assay (AID 1963590). In outline: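 Agonist mode: compound added to CRE-bla HEK 293T cells (2,000/well, 18 h after plating) for 3 h at 37 C/5% CO2. Reporter activity detected via FRET beta-lactamase substrate, 2 h room-temperature loading.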
For assay [20], the target named is Beta-2 adrenergic receptor (Homo sapiens) (UniProt P07550). The experiment in a line: Adrenergic beta2 receptor (ADRB2) small molecule agonists, cell-based qHTS assay (AID 1963593).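 Note: CHO cells stably overexpressing human ADRB2.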 In outline: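 CHO cells stably over-expressing ADRB2 were plated overnight at 37C, then dosed with compounds plus a stimulation mix containing 100uM IBMX and 25uM Ro-20-1724 for 0.5hr at room temperature. cAMP was measured by HTRF competition, 1hr.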
Chain of Beta-2 adrenergic receptor (Homo sapiens) (P07550 whole entry, looked up): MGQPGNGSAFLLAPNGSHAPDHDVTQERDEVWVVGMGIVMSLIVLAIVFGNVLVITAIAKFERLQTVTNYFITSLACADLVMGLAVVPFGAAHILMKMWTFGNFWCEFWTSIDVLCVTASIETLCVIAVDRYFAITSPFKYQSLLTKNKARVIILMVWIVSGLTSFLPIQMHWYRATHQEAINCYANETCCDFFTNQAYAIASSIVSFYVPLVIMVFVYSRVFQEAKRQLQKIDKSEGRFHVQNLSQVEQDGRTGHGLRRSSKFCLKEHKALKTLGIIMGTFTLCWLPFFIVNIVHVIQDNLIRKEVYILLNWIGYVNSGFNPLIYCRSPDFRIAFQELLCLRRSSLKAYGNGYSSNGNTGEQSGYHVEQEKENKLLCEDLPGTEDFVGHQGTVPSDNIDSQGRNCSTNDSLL

“And” between values parts separate entries of the source, which are not always exact repeats. Equal entries are not always repeated. Results filed as inconclusive are left out. A structure can be active in one record and inactive in another. The source made the active and inactive calls. Unless noted, calls come from the whole dose curve.

Chain of Muscarinic acetylcholine receptor M1 (Homo sapiens) (P11229 whole entry, looked up): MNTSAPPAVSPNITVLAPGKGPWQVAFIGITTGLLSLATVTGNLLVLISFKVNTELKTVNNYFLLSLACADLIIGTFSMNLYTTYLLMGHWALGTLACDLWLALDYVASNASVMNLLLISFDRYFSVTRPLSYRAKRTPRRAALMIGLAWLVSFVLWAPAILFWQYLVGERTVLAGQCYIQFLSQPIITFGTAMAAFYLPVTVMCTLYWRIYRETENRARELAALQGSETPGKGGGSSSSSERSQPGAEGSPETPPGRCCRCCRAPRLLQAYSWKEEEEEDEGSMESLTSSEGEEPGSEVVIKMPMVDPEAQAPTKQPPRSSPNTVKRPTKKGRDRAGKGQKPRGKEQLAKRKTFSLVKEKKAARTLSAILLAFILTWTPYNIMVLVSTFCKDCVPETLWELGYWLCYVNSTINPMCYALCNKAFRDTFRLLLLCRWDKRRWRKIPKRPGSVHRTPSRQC

On to `CC(C)(c1cc(Br)c(O)c(Br)c1)c1cc(Br)c(O)c(Br)c1`, for which the Potency in assay [1] is 43.1 µM (active) and 38.5 µM (active); in assay [7], 16.2 µM (active) and 36.3 µM (active); in [8], 48.8 µM (active). Besides, the Potency entry in assay [2], in assay [3], in assay [4], in [5], in assay [6] and in assay [9] was “inactive” throughout. In addition, the Potency result in [10], in assay [11], in assay [12] and in assay [13] was “inactive” in each case.
As for `Nc1c2ccccc2nc2ccccc12`, the Potency result in assay [1], in [3], in assay [4], in assay [5], in assay [7] and in assay [14] was “inactive” throughout. Further, the Potency result in assay [15], in [8], in assay [12], in assay [13] and in [16] was “inactive” in each case. Moreover, the Potency was 6.03 µM (active) and 6.68 µM (active) in assay [2]; 40.3 µM (active) in [6]; 14.7 µM (active) and inactive in assay [9].
In the case of `Cc1nc(C)c(C)nc1C`, the Potency result in [1], in assay [2], in assay [3], in assay [4], in assay [5] and in [6] was “inactive” each time. The Potency entry in assay [17], in assay [14], in [18], in [15], in assay [9] and in assay [10] was “inactive” each time. In addition, the Potency result in assay [19], in [11], in assay [12], in assay [20], in [13] and in assay [16] was “inactive” in each case.
Take `COc1nc(N)nc2nc[nH]c12`: the Potency entry in assay [1], in [2], in [3], in [4], in assay [5] and in [6] was “inactive” in each case. For the same compound, the Potency result in assay [17], in assay [14], in assay [18], in assay [15], in assay [8] and in assay [9] was “inactive” in each case. In addition, the Potency result in assay [10], in [19], in assay [11], in assay [12], in [20] and in assay [13] was “inactive” each time. Besides, the Potency result in [16] was “inactive”.
Take `COc1ccccc1NC(=O)CC(C)=O`: the Potency result in assay [1], in assay [2], in assay [3], in assay [4], in [5] and in [6] was “inactive” in each case. Also, the Potency result in [17], in assay [14], in [18], in assay [15], in [8] and in assay [9] was “inactive” each time. The Potency result in assay [10], in [19], in assay [11], in [13] and in [16] was “inactive” throughout.
As to `C=CC(=O)NC(C)C`, the Potency entry in assay [1], in [2], in assay [3], in assay [4], in assay [5] and in assay [6] was “inactive” in each case. For the same compound, the Potency entry in [17], in assay [14], in [18], in assay [15], in [8] and in [9] was “inactive” each time. Besides, the Potency result in assay [10], in [19], in [12], in [20], in assay [13] and in [16] was “inactive” throughout.
Turning to `CC(C)(C)NC(N)=O`, the Potency result in assay [1], in [2], in assay [3], in [4], in [5] and in assay [6] was “inactive” throughout. The Potency result in assay [17], in [14], in assay [18], in [15], in [8] and in assay [9] was “inactive” throughout. Also, the Potency result in assay [10], in [19], in assay [11], in [12], in [13] and in assay [16] was “inactive” each time.
